# According to PubChem BioAssay (Tox21):
# Records with an inconclusive call do not appear. A call without a number means that no potency is given here. Activity calls are given as the source filed them. Calls come from the whole dose curve; as a rule, active = well fitted cell-killing curve with a large enough effect in the repeat runs; inconclusive = weak or mixed curves, or effect the other way; inactive = flat fitted curve, though single readings scatter.
# Columns and labels:
# [1] = cAMP Responsive Elements (CRE) small molecule antagonists, cell-based qHTS assay: qHTS cell viability counter screen (AID 2060913); note: nearly all actives have a fitted effect of over 40% in size
# Outline: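 Cytotoxicity counter screen multiplexed with the CRE-bla antagonist read: HEK293T cells in DMEM with dialyzed FBS and 25 mM HEPES were treated 3 hrs under 0.25 uM final NKH477, then viability measured by CellTiter-Glo luminescence.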
# [2] = cAMP Responsive Elements (CRE) small molecule agonists, cell-based qHTS assay: qHTS cell viability counter screen (AID 2060914);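 note: viability read after 3 h of compound exposure; nearly all actives have a fitted effect of over 50% in size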
# Outline: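 CRE-bla HEK293T cells in 10% dialyzed FBS medium were exposed to compounds for 3 h at 37C after 18 h plating. CellTiter-Glo was then added in the same wells, and luminescence was read after 30 min at room temperature.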
Structure (SMILES),Potency [1],Potency [2]
Cc1onc(-c2c(Cl)cccc2Cl)c1C(=O)N[C@@H]1C(=O)N2[C@@H]1SC(C)(C)[C@@H]2C(=O)O,inactive,inactive
CCO[Si](C)(C)OCC,inactive,inactive
COc1ccc(C2CNC(=O)C2)cc1OC1CCCC1 (stereo not given),inactive,inactive
C[C@]12CCC(=O)C=C1CC[C@@H]1[C@@H]2C(=O)C[C@@]2(C)[C@H]1CC[C@]2(O)C(=O)CO,inactive,inactive
CCCN[C@H]1CCc2nc(N)sc2C1,inactive,inactive
CC/C=C\CCOC(C)OCC (stereo not given),inactive,inactive
CCCCCCCC/C=C/CCCCCCCC1=NCCN1CCO,inactive,inactive
CC(C)(C)C(=O)O,inactive,inactive
COc1ccc(NS(=O)(=O)c2ccc(N)cc2)nn1,inactive,inactive
CC(CO)(CO)[N+](=O)[O-],inactive,inactive
C1COCCO1,inactive,inactive
CC/C=C\C#N,inactive,inactive
Cc1ccc(N(C)C)cc1,inactive,inactive
CCC(OCCCOC)OC(C)=O (stereo not given),inactive,inactive
CCc1ccc(C)nc1,inactive,inactive
O=[N+]([O-])c1ccc2ncccc2c1,inactive,inactive
O=S(=O)(c1ccc(OCc2ccccc2)cc1)c1ccccc1O,inactive,inactive
Cc1cc(NS(=O)(=O)c2ccc(N)cc2)nc(C)n1,inactive,inactive
C[N+](C)(C)CC[N+]1(C)Cc2c(Cl)c(Cl)c(Cl)c(Cl)c2C1,inactive,inactive
CN=C(NC#N)Nc1ccc(C2=NNC(=O)CC2C)cc1 (stereo not given),inactive,inactive
